FBW7 activator: activators of human E3 ligase FBW7. AlphaScreen FBW7–phospho-cyclin E peptide binding, activator screen. normalized activity (activation), % at 26.1 µM. 650,000 tested, 0.13% active; in the data active = normalized activity above about 1.9%;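 also: purified mutant Fbw7 with reduced substrate affinity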
GPR151 ag: human GPR151 activation; Q8TDV0; PathHunter beta-arrestin GPR151 cells, luminescence; activation, % at 11.2 µM; 650,000 tested, 1% active; AID 1508602; in the data active = activation above about 4.9%;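 also: 0% = median of compound wells and 100% = cells with positive control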
MITF inh: blocks human microphthalmia-associated transcription factor; AlphaScreen MITF homodimerization, bead proximity signal; inhibition, % at 2.6 µM; O75030; 650,000 tested, 0.91% active; in the data active = inhibition above about 50%;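 also: 0% = vehicle wells with protein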
TEAD-YAP inh: TEAD-YAP interaction inhibition; HEK-TIYL cells, TEAD-Gal4/YAP UAS-luciferase luminescence; inhibition, % at 9.12 µM; 640,000 tested, 1.4% active; in the data active = inhibition above about 32%;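 also: 0% = median of test compound wells and 100% = reference inhibitor wells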
GPR151 conf act: confirmation of human GPR151 activators | shares compounds with GPR151 ag | GPR151 PathHunter beta-arrestin cells, luminescence, 90 min; % of EA-reagent control over plate median | activation, % at 11.2 µM | 6,700 tested, under 10 active;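 active = mean percent activation across replicates above the confirmation screen cutoff of 4.91%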
GPR119 ag: GPR119 activation, counter-screen for GPR151 activators | shares compounds with GPR151 ag | AID 1508611 | activation, % at 11.2 µM | GPR119 PathHunter beta-arrestin cells, luminescence, 90 min; 0 = compound-well median, 100 = enzyme-acceptor control | 6,700 tested, 0.3% active;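 active = mean percent activation in the counterscreen above 29.09%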;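 also: counterscreen on off-target GPR119 to flag nonselective hits from the GPR151 activator screen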
Target sequence (Q8TDV5 whole entry, looked up): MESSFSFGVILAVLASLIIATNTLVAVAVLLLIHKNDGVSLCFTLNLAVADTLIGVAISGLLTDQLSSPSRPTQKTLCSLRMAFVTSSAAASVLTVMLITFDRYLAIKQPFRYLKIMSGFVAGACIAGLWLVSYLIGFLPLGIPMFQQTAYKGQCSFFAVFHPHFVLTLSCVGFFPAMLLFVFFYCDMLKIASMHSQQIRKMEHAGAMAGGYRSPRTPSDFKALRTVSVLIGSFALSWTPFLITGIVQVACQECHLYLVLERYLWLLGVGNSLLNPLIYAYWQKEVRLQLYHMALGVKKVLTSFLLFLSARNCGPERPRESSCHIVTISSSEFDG
An asterisk follows results filed as active; · = no result given; ! = not confirmed by another sample. Rows were chosen to be rich in hits. Some 3.4% of all compounds tested hit in one or more screens of this group.

SMILES	FBW7 activator	GPR151 ag	MITF inh	TEAD-YAP inh	GPR151 conf act	GPR119 ag
COc1cc(Nc2nc(Nc3ccccn3)nc3c2ncn3-c2ccsc2)cc(OC)c1OC	0.1	1.6	7.0	31.1	·	·
COC(=O)c1c(C)oc2c1cc(NS(=O)(=O)c1cc(C)ccc1C)c1ccccc12	0.0	4.7	-8.4	-7.8	·	·
N#CCCN1CCN(c2ccc(F)cc2[N+](=O)[O-])CC1	-0.2	5.3*	12.7	9.4	2.8	-10.8
O=C(COc1ccc(Cl)cc1Cl)N/N=C\c1ccc([N+](=O)[O-])s1	0.0	5.7*	6.6	10.1	-1.2	-12.3
c1cc2c(cc1CN1CCCCC1)OCO2	-0.1	0.9	1.4	-0.5	·	·
CCN(CC)S(=O)(=O)c1ccc(OC)c(NS(=O)(=O)c2cccc([N+](=O)[O-])c2)c1	0.1	6.2*	24.3	-0.3	0.3	4.3
COc1ccc(OC)c(S(=O)(=O)Nc2cc3c(C(C)=O)c(C)oc3c3ccccc23)c1	-0.1	5.7*	-6.4	-3.5	-0.5	-6.4
Cc1ccc(S(=O)(=O)NCCC(=O)OCC(=O)c2ccc(F)cc2)cc1C	-0.1	-0.7	-4.0	1.7	·	·
CC(C)c1ccc(NC(=O)c2cc(S(=O)(=O)NCCc3ccccc3)ccc2F)cc1	-0.2	5.8*	4.2	12.5	-1.2	-12.0
O=C(Cc1ccccc1)OCCN1C(=O)C2C3c4ccccc4C(c4ccccc43)C2C1=O (stereo unspecified)	-0.1	0.1	-8.1	-13.5	·	·
CCOCCn1c(=NC(=O)CN2C(=O)CCC2=O)sc2cc(Br)ccc21	-0.2	5.8*	-2.7	10.4	0.0	3.7
CCOC(=O)C1CCCN(c2ncnc3scc(-c4ccccc4)c23)C1 (stereo unspecified)	-0.1	1.3	4.1	-18.9	·	·
CN1CCN(/N=C(\NO)c2nonc2N)CC1	0.2	12.8*!	-18.4	-24.8	0.0	-1.1
Cc1cnc(-c2ccc(C(N)=O)cc2)nc1NCCN1CCOCC1	0.1	5.5*	-1.1	5.6	-0.6	3.8
COc1ccc(CN2CCN(c3ccc([N+](=O)[O-])cc3)CC2)cc1O	0.1	6.7*	49.5	36.4*	0.2	18.2
Cc1[nH]c2c(NS(=O)(=O)c3ccc4oc(=O)ccc4c3)cccc2c1C	-0.2	0.1	3.0	-3.8	·	·
N#Cc1c2ccc([N+](=O)[O-])cc2[n+]([O-])n1-c1ccccc1	0.0	1.2	-3.1	-24.9	·	·
CCc1nnc(NC(=O)CCCOc2ccccc2C)s1	-0.2	11.6*	-3.5	3.5	1.3	-2.3
COc1ccc(/C=C2\SC(N)=NC2=O)cc1OC	0.0	9.1*	18.8	-1.7	0.3	10.5
O=C(c1cccc([N+](=O)[O-])c1)N1N=C(c2ccncc2)CC1(O)C(F)(F)F (stereo unspecified)	0.3	1.0	10.5	6.4	·	·
CS(=O)(=O)N(CC(=O)Nc1cccc(F)c1)c1ccccc1F	0.5	4.7	-4.2	-1.4	·	·
O=C(COc1ccc(Cl)cc1)NCc1cc(-c2cccs2)on1	0.3	5.2*	-1.2	10.7	-1.3	-14.1
COc1ccc(-c2noc(C3CC(=O)N(c4ccc5c(c4)OCCO5)C3)n2)cc1 (stereo unspecified)	0.1	1.0	-3.8	-1.0	·	·
O=C(O)/C=C/c1cn(-c2ccccc2)nc1-c1cccc([N+](=O)[O-])c1	0.1	5.3*	14.6	13.5	-1.0	-12.3
Cc1ccc(-c2cc(C(=O)N/N=C/c3cccc(Br)c3)n[nH]2)o1	-0.2	7.5*	7.9	11.3	1.0	-5.5
Oc1ccc(-c2nc(-c3ccc(-c4ccccc4)cc3)c(-c3ccc(-c4ccccc4)cc3)[nH]2)cc1	0.1	-0.7	10.6	9.4	·	·
CC(=O)N1c2ccccc2NC2=C(C(=O)CC(C)(C)C2)C1c1ccccn1 (stereo unspecified)	0.1	5.2*	-21.2	-9.4	0.4	8.2
O=C(O)Cn1nc(Cc2ccncc2)c2ccccc2c1=O	0.7	-0.6	16.3	1.6	·	·
Cc1cnc(NCCCN2CCCC2=O)nc1NCCCN1CCCC1=O	-0.1	6.8*	10.4	3.6	0.2	-1.8
COc1ccc(-c2noc(N3CCN(c4ccc(C)cc4)C(C)C3)n2)cc1 (stereo unspecified)	0.0	5.0*	1.4	1.3	-0.9	-1.9

Compound activity (PubChem)
